Rango dissoc inh = prevents RanGTP from dissociating the Rango-importin beta complex; O95149+P62826; Biochemical FRET Rango-importin beta, RanGTP-induced dissociation; Potency, µM (top dose mostly 46.1 µM), without a hit: at the highest dose activity change, negative = inhibition; 340,000 compounds, 0.071% hits; note: potency is the fitted concentration of half-maximal effect; % of control where 0% means no effect; nearly all actives have a fitted effect of over 45% in size
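Quantitative HTS using a FRET biosensor: 0.1 uM Rango, 0.25 uM importin beta, 0.6 uM Ran, 2 mM GTP, 0.2 uM RCC1 final, PBS with DTT, Tween-20 and BSA. Post-read taken 45 min after Ran addition.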
Rango-impB inh = Rango-importin beta binding inhibition. Q14974. Rango CFP/YFP FRET sensor + importin beta, 45 min. Potency, µM (highest dose often 92.2 µM), for the others: top-dose inhibition of complex formation. 340,000 compounds, 0.031% hits. AID 540263;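 note: potency is the fitted concentration of half-maximal effect; 0% = DMSO wells and 100% = buffer wells lacking importin beta; nearly all actives have a fitted effect of over 15% in size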
Target sequence (Q14974 whole entry, looked up): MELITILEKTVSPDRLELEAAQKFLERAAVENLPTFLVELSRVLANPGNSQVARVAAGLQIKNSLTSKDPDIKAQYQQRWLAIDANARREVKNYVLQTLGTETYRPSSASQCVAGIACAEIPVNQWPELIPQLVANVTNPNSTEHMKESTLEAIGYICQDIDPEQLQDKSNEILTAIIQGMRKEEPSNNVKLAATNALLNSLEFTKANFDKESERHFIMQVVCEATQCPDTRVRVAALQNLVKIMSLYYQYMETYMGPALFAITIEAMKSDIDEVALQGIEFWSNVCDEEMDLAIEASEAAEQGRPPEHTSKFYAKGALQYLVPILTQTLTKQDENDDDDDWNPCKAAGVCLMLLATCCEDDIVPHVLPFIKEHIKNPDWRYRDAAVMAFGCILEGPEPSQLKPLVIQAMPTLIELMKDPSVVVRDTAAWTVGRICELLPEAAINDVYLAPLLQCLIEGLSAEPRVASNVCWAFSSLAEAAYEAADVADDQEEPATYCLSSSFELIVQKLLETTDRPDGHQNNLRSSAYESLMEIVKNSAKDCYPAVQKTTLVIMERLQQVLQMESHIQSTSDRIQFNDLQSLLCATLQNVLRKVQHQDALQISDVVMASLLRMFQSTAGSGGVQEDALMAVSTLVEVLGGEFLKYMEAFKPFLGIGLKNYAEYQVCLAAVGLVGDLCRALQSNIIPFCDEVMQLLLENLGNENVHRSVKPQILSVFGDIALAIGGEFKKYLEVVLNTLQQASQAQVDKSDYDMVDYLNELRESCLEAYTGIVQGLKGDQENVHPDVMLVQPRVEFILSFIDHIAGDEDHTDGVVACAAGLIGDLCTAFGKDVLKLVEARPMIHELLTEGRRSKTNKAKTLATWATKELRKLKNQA
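Inhibition scored from the CFP 486 nm/YFP 530 nm FRET ratio 45 min after adding 0.125 microM importin beta to 50 nM Rango biosensor preincubated 5 min with compound (room temperature, PBS with DTT, Tween-20, BSA). No-importin wells as positive control.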
PTAP TSG101 blk = blocks PTAP/TSG101 interaction to inhibit HIV-1 budding; Fluorescence polarization, FITC-PTAP peptide / Tsg101 binding; Potency, µM (top dose mostly 115 µM), without a hit: at the highest dose activity change, negative = inhibition, actives largely listed as inhibitors; 340,000 tested, under 10 active; active = well fitted inhibition curve with a large enough effect in the main read-out, with a control signal flat, not every such curve was filed as active; inconclusive = small, poorly fitted or top-dose-only effect, or effect the other way, or a change in a side signal; inactive = no such curve, though single readings can be large or run the other way; note: potency is the fitted concentration of half-maximal effect; % of control where 0% means no effect
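Fluorescence anisotropy tracks displacement of a FITC-tagged PTAP peptide (50 nM) from the Tsg101 binding domain (10 uM), following a 20 min room-temperature incubation at pH 7.5.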
MmCpn inh = blocks the Methanococcus maripaludis chaperonin Mm-Cpn; purified Mm-Cpn ATPase, ADP Transcreener TR-FRET; Potency, µM (series often up to 76.9 µM), without a hit: at the top dose activity, negative = inhibition, hits mostly inhibitors; 330,000 compounds, 0.031% hits; active = well fitted inhibition curve with a large enough effect; inconclusive = small, poorly fitted or top-dose-only effect; note: potency is the fitted concentration of half-maximal effect; % is set by controls: 0 for no effect and ±100 for the full control effect; nearly all actives have a fitted effect of over 80% in size
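Inhibition of chaperonin ATP hydrolysis is measured as reduced ADP production, detected by competitive TR-FRET in which signal falls with ADP. Final enzyme 25 nM and ATP 10 uM, reacted 30 min at 37°C.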
D3 antag = D3 dopamine receptor (human) antagonism; P35462; D3R cells, DiscoveRx beta-arrestin luminescence, antagonist mode; hits give low values; max response, negative = inhibition, %; 360,000 compounds, 2.5% hits; AID 652054; in the data active = max response below about -50%; inconclusive = no clear call, values can overlap the other calls; note: % is set by controls: 0 for no effect and ±100 for the full control effect
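Cells plated overnight at 1500 cells/well, then exposed to library compounds with dopamine controls for 90 minutes at 37 degrees C. DiscoveRx reagent added for 30–60 minutes at room temperature; luminescence read, quantitative HTS format.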
DRD3 agonist = D3 dopamine receptor (human) agonism; P35462; 410,000 compounds, 0.58% hits; max activation, %; D3R DiscoveRx beta-arrestin cells, luminescence, 90 min; in the data active = max activation above about 30%; note: 0% is about no effect
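Agonist mode: compounds and dopamine controls were applied to plated cells for 90 min at 37 degrees C after an overnight attachment at 1500 cells/well. Luminescent read-out followed 30 - 60 minutes at room temperature with DiscoveRx detection reagent.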
An asterisk follows results filed as active; u = inconclusive; x = no result shown. Rows were chosen to be rich in hits. Some 2.9% of all compounds tested hit in one or more screens of this group. Unless noted, calls come from the whole dose curve.

SMILES	Rango dissoc inh	Rango-impB inh	PTAP TSG101 blk	MmCpn inh	D3 antag	DRD3 agonist
COc1ccc(CN2CCN(C(=O)c3ccco3)CC2)c(OC)c1OC	4.2%	3.9%	-0.6%	x	9.1	43.1*
CCCCN1C(=N)N([C@@H](CCC)CN2CCC[C@H]2CN2C(N)=NC[C@@H]2Cc2ccccc2)C[C@H]1Cc1ccccc1	u	-2.9%	-5.5%	0.9%	-79.5*	-47.8
O=C(NCc1ccccn1)c1ccc(Cn2cc(Br)cn2)o1	2.8%	1.6%	-5.9%	-1.6%	21.2	-0.8
CCCS(=O)(=O)NC(=O)C1(C)CCN(C(=O)Cc2ccc(OC)c(OC)c2)C1 (stereo unspecified)	x	x	x	x	18.6	4.4
Cc1nn(C(C)C(=O)NC2CCCCC2)c(=O)c2c1sc1ccccc12 (stereo unspecified)	x	x	x	x	x	-1.9
COC(=O)c1ccc(NC(=O)CN2CCN(c3ccccc3C)CC2)cc1	4.8%	0.4%	-14.0%	3.0%	-77.0*	-2.1
COc1ccccc1CNC(=O)Cn1ncc2c(=O)oc3ccc(C)cc3c21	x	x	x	x	x	1.2
Fc1ccccc1C1c2cccn2CCN1C(=S)Nc1cccc(Br)c1 (stereo unspecified)	17.6%	-1.0%	-5.7%	-6.5%	-4.1	-1.7
CCc1c(C)c2ccc(O)c(CN3CCCC3)c2oc1=O	u	u	-5.7%	-11.8%	-15.3	-19.0
C[C@H](CO)N1C[C@H](C)[C@@H](CN(C)C(=O)Nc2ccccc2)Oc2ccc(NS(=O)(=O)c3ccc(F)cc3)cc2C1=O	-8.7%	-4.7%	-2.7%	-0.5%	13.0	37.3*
CCN(CC)c1ccc(/C=C2/SC(=O)N(C(C)C)C2=O)o1	u	u	u	0.2%	-91.4*	-6.8
COc1cccc(-c2oc3c(c2C(=O)OCCN2CCCCC2)C(O)CCC3)c1 (stereo unspecified)	x	x	x	x	-54.6*	-12.4
COc1ccc(-c2c(C)n([O-])c(C)c(C)[n+]2=O)cc1OC	2.8%	1.3%	-6.1%	1.8%	-0.9	-0.9
Cc1ccc(S(=O)(=O)NNC(=O)C2CCN(Cc3ccccc3)CC2)cc1	-5.9%	0.3%	-5.0%	0.5%	-63.0*	-10.4
Cc1cccc(NC(=O)COC(=O)c2ccc3nc(C)c(C)nc3c2)c1	1.1%	0.6%	-0.7%	-0.2%	-57.9*	-1.2
COc1ccc(C(CNC(=O)c2cccc(NS(=O)(=O)c3ccccc3)c2)N2CCCC2)cc1 (stereo unspecified)	1.1%	-0.7%	0.1%	x	-88.0*	-2.0
COc1ccc(C(c2nnnn2-c2ccc3c(c2)OCCO3)N2CCN(C/C=C/c3ccccc3)CC2)cc1 (stereo unspecified)	x	x	x	x	-75.7*	-17.8
CC1(C(=O)Nc2ccc3c(c2)OCO3)CCN1C(=O)CCc1cccs1 (stereo unspecified)	x	x	x	x	0.0	7.2
Brc1ccccc1OCCCCCN1CCOCC1	2.8%	-0.2%	2.3%	-0.8%	u	-12.8
Cc1ccc(-c2c(C)n3c4c(=O)n(C)c(=O)n(C)c4nc3n2CCO)cc1	x	x	x	x	x	45.6*
Cc1cc(-c2ccccc2)c2c(n1)sc1c(O)cc(=O)[nH]c12	-10.9%	-4.7%	-4.4%	-9.1%	-16.2	-3.7
CCOc1ccc(C(=O)CCN2CCCCCC2)cc1	9.4%	-2.4%	-2.2%	0.3%	-21.9	-10.6
COc1ccc(CCNc2nc3cc(OC)c(OC)cc3c3nc(-c4cccnc4)nn23)cc1OC	x	x	x	x	x	-11.3
Cc1nc(N2CCN(Cc3ccccc3)CC2)nc2c1C(=O)CCC2	-14.5%	3.1%	-6.0%	0.7%	-14.7	-3.2
CCOn1c(=O)c(-c2cccc3ccccc23)[n+]([O-])c2ccccc21	5.6%	3.6%	0.2%	-6.1%	8.1	5.5
N#Cc1ccccc1NC(=O)C(=O)NCC(c1ccc2c(c1)OCO2)N1CCN(c2ccccc2)CC1 (stereo unspecified)	x	x	x	x	x	-3.4
COC(=O)c1ccc(NC(=O)CCc2c(C)nn(-c3ccc(N4CCCCC4)nn3)c2C)cc1	x	x	x	x	x	-17.3

Screening data from PubChem BioAssay.
